PubChem BioAssay (EPA / NIEHS)
The source holds several records for some structures; these can differ, active in one and inactive in another. The source made the active and inactive calls. How the source made its calls: active means hit-call score of the fitted dose curve at least 0.9, where 1 is the maximum; inactive means score below 0.9.

What was measured:
[1] = read-out: TIMP metallopeptidase inhibitor 2 (TIMP2), TIMP2 (gene 7077); assay: BSK_KF3CT_TIMP2: BioMAP Diversity Plus: KF3CT Assay for TIMP metallopeptidase inhibitor 2 (TIMP2) Biomarker Activity (AID 2283071); details: primary human keratinocytes with fibroblasts; actives raise or lower the signal
How it was run: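 Human primary keratinocyte/foreskin fibroblast co-culture dosed with chemical and sampled at 24 h. TIMP-2 levels quantified by ELISA; bidirectional fitting against DMSO negative control as baseline.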

[2] = read-out: Transforming growth factor beta 1 (TGFb1), TGFB1 (gene 7040); assay: BSK_KF3CT_TGFb1: BioMAP Diversity Plus: KF3CT Assay for Transforming growth factor beta 1 (TGFb1) Biomarker Activity (AID 2283072); details: primary human keratinocytes with fibroblasts; actives raise or lower the signal
How it was run: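 Human keratinocyte plus foreskin fibroblast primary co-culture, dosed with chemical for 24 h. TGF-b1 quantified by ELISA. Activity fitted bidirectionally against DMSO negative control as baseline.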

[3] = read-out: C-C motif chemokine 2 (Homo sapiens) (UniProt P13500); assay: BSK_KF3CT_MCP1: BioMAP Diversity Plus: KF3CT Assay for Monocyte Chemoattractant Protein 1 (MCP1/CCL2) Biomarker Activity (AID 2283073); details: primary human keratinocytes with fibroblasts; actives raise or lower the signal
How it was run: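 Keratinocytes and foreskin fibroblasts were co-cultured, dosed with chemical, and sampled 24 h later. MCP-1 was quantified by ELISA, and the endpoint was analyzed with bidirectional fitting using DMSO as negative control.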

[4] = read-out: Matrix Metallopeptidase 9 (MMP9), MMP9 (gene 4318); assay: BSK_KF3CT_MMP9: BioMAP Diversity Plus: KF3CT Assay for Matrix Metallopeptidase 9 (MMP9) Biomarker Activity (AID 2283074); details: primary human keratinocytes with fibroblasts; actives raise or lower the signal;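 on AC50: MMP9 protein level quantified by ELISA in the co-culture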
How it was run: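 Human keratinocyte/foreskin fibroblast co-culture; compound added; 24 h; MMP-9 by ELISA; bidirectional fit vs DMSO baseline.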

[5] = read-out: urokinase plasminogen activator (uPA), PLAU (gene 5328); assay: BSK_KF3CT_uPA: BioMAP Diversity Plus: KF3CT Assay for urokinase plasminogen activator (uPA) Biomarker Activity (AID 2283075); details: primary human keratinocytes with fibroblasts; actives raise or lower the signal
How it was run: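 ELISA readout of uPA, analyzed for signal gain or loss relative to DMSO, from a human primary keratinocyte–foreskin fibroblast co-culture measured 24 h after chemical treatment.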

CD40, CD40 (gene 958) [6] = assay: BSK_LPS_CD40: BioMAP Diversity Plus: LPS Assay for CD40 Biomarker Activity (AID 2283076); details: primary human HUVEC with PBMC; actives raise or lower the signal
How it was run: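 CD40 signal, measured by ELISA, is fitted in both directions relative to DMSO vehicle. The system is an LPS-driven human vascular primary co-culture of endothelial cells and PBMC, sampled 24 h after compound addition.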

[7] = read-out: E-selectin (Homo sapiens) (UniProt P16581); assay: BSK_LPS_Eselectin: BioMAP Diversity Plus: LPS Assay for Eselectin Biomarker Activity (AID 2283077); details: primary human HUVEC with PBMC; actives raise or lower the signal
How it was run: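 Signal of E-selectin, detected by ELISA, served as the endpoint; cells were umbilical vein endothelium with PBMC, read 24 h after treatment. DMSO defined baseline, and both increases and decreases were fitted.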

[8] = BSK_LPS_SRB: Viability Assessment in the BioMAP Diversity Plus: LPS Assay (AID 2283079); details: primary human HUVEC with PBMC;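 further: total protein by sulforhodamine B absorbance as a cytotoxicity measure; measured one day after compound addition; fitted in both directions against DMSO so loss or gain of signal counts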
How it was run: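 Overt cytotoxicity was gauged by sulforhodamine B total-protein staining in a primary human vascular endothelial and mononuclear cell co-culture 24 h post-dosing. Activity was fitted in both directions relative to DMSO.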

[9] = read-out: Interleukin-1 alpha (IL1a), IL1A (gene 3552); assay: BSK_LPS_IL1a: BioMAP Diversity Plus: LPS Assay for Interleukin-1 alpha (IL1a) Biomarker Activity (AID 2283080); details: primary human HUVEC with PBMC; actives raise or lower the signal
How it was run: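 Measured: IL-1 alpha via ELISA at 24 h in LPS-activated human umbilical vein endothelium–PBMC co-culture. Baseline: DMSO, bidirectional fitting.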

[10] = read-out: Monocyte Chemoattractant Protein-1 (MCP1), CCL2 (gene 6347); assay: BSK_LPS_MCP1: BioMAP Diversity Plus: LPS Assay for Monocyte Chemoattractant Protein-1 (MCP1) Biomarker Activity (AID 2283081); details: primary human HUVEC with PBMC; actives raise or lower the signal;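 on AC50: secreted MCP-1 protein quantified by ELISA in culture supernatant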
How it was run: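 LPS-stimulated HUVEC/PBMC co-culture; chemical, 24 h; MCP-1 by ELISA; bidirectional fit vs DMSO; cytotoxicity via SRB (0.1% stain, 10% TCA fix, 560 nm) in parallel wells.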

[11] = BSK_LPS_PGE2: BioMAP Diversity Plus: LPS Assay for Prostaglandin E2 (PGE2) Biomarker Activity (AID 2283082); details: primary human HUVEC with PBMC; actives raise or lower the signal;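 on AC50: secreted prostaglandin E2 measured by ELISA in LPS-stimulated co-culture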
How it was run: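 HUVEC plus PBMC co-culture stimulated with LPS; secreted PGE2 quantified by ELISA 24 h after chemical dosing. Activity fitted bidirectionally against DMSO as negative control and baseline; parallel SRB total-protein staining served as cytotoxicity check.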

[12] = read-out: Macrophage colony-stimulating factor (MCSF), CSF1 (gene 1435); assay: BSK_LPS_MCSF: BioMAP Diversity Plus: LPS Assay for Macrophage colony-stimulating factor (MCSF) Biomarker Activity (AID 2283083); details: primary human HUVEC with PBMC; actives raise or lower the signal
How it was run: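 Compound is added to a human vascular primary co-culture of umbilical vein endothelium and blood mononuclear cells. After 24 h, M-CSF is quantified by ELISA. Signal changes are fitted in both directions against DMSO.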

[13] = read-out: Tissue Factor, F3 (gene 2152); assay: BSK_LPS_TissueFactor: BioMAP Diversity Plus: LPS Assay for Tissue Factor Biomarker Activity (AID 2283084); details: primary human HUVEC with PBMC; actives raise or lower the signal
How it was run: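 In this co-culture system of umbilical vein endothelium with PBMC, stimulated with LPS, cell-surface CD142 is detected by ELISA at 24 h. Endpoint values derive from bidirectional fitting, DMSO serving as baseline.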

[14] = read-out: Tumor necrosis factor (Homo sapiens) (UniProt P01375); assay: BSK_LPS_TNFa: BioMAP Diversity Plus: LPS Assay for Tumour Necrosis Factor alpha (TNFa) Biomarker Activity (AID 2283085); details: primary human HUVEC with PBMC; actives raise or lower the signal
How it was run: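 Human umbilical vein endothelial cells co-cultured with PBMC were exposed to test chemical and TNFa measured by ELISA 24 h after dosing. Bidirectional curve fitting was done relative to DMSO as negative control and baseline.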

[15] = read-out: Vascular cell adhesion molecule 1 (VCAM1), VCAM1 (gene 7412); assay: BSK_LPS_VCAM1: BioMAP Diversity Plus: LPS Assay for Vascular cell adhesion molecule 1 (VCAM1) Biomarker Activity (AID 2283086); details: primary human HUVEC with PBMC; actives raise or lower the signal
How it was run: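 Human umbilical vein endothelial cells co-cultured with peripheral blood mononuclear cells under LPS stimulation were exposed to test chemical for 24 h. VCAM-1 levels were then measured by ELISA, with bidirectional curve fitting relative to DMSO as negative control and baseline.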

CD38, CD38 (gene 952) = assay: BSK_SAg_CD38: BioMAP Diversity Plus: SAg Assay for CD38 Biomarker Activity (AID 2283087); details: primary human HUVEC with PBMC; actives raise or lower the signal
How it was run: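 Fluorescence ELISA of cell-surface CD38 served as the read-out, with either increase or decrease fitted against DMSO controls. Cells were a human umbilical vein endothelium plus PBMC co-culture under SEB/TSST-1 stimulation, measured 24 h after dosing.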

CD40, CD40 (gene 958) [16] = assay: BSK_SAg_CD40: BioMAP Diversity Plus: SAg Assay for CD40 Biomarker Activity (AID 2283088); details: primary human HUVEC with PBMC; actives raise or lower the signal
How it was run: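 Fluorescence ELISA read-out of CD40 from umbilical vein endothelium plus peripheral blood mononuclear cells, sampled 24 h after dosing. Values come from bidirectional curve fitting with DMSO as baseline.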

CD69, CD69 (gene 969) = assay: BSK_SAg_CD69: BioMAP Diversity Plus: SAg Assay for CD69 Biomarker Activity (AID 2283089); details: primary human HUVEC with PBMC; actives raise or lower the signal;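 on AC50: cell surface CD69 protein quantified by ELISA with fluorescence detection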
How it was run: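 HUVEC co-cultured with PBMC were dosed with chemical, and CD69 was measured by ELISA with fluorescence read-out 24 h later. Bidirectional curve fitting used DMSO as negative control and activity baseline.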

[17] = read-out: Monocyte Chemoattractant Protein-1 (MCP1), CCL2 (gene 6347); assay: BSK_SAg_MCP1: BioMAP Diversity Plus: SAg Assay for Monocyte Chemoattractant Protein-1 (MCP1) Biomarker Activity (AID 2283090); details: primary human HUVEC with PBMC; actives raise or lower the signal
How it was run: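 MCP-1 levels in the endothelial–PBMC SAg co-culture were quantified by ELISA at 24 h post-dosing; both increases and decreases versus DMSO scored. Cytotoxicity monitored by SRB total protein in parallel cultures.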

[18] = read-out: Interleukin-8 (IL8), CXCL8 (gene 3576); assay: BSK_LPS_IL8: BioMAP Diversity Plus: LPS Assay for Interleukin-8 (IL8) Biomarker Activity (AID 2283078); details: primary human HUVEC with PBMC; actives raise or lower the signal
How it was run: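 Endothelial cells and PBMC from human donors are co-cultured, treated with chemicals and LPS, then assayed for IL-8 by ELISA after 24 h. Parallel SRB staining (0.1% SRB after 10% TCA fixation, 560 nm) flags cytotoxicity.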

Measured: AC50

Tumor necrosis factor (Homo sapiens), sequence (P01375 whole entry, looked up): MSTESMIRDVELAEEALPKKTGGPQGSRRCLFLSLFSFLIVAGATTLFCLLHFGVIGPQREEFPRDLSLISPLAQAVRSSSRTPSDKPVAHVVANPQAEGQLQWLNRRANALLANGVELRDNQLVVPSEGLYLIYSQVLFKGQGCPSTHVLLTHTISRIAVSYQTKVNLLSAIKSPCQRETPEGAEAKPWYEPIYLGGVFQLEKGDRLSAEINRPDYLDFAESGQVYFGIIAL
E-selectin (Homo sapiens), sequence (P16581 whole entry, looked up): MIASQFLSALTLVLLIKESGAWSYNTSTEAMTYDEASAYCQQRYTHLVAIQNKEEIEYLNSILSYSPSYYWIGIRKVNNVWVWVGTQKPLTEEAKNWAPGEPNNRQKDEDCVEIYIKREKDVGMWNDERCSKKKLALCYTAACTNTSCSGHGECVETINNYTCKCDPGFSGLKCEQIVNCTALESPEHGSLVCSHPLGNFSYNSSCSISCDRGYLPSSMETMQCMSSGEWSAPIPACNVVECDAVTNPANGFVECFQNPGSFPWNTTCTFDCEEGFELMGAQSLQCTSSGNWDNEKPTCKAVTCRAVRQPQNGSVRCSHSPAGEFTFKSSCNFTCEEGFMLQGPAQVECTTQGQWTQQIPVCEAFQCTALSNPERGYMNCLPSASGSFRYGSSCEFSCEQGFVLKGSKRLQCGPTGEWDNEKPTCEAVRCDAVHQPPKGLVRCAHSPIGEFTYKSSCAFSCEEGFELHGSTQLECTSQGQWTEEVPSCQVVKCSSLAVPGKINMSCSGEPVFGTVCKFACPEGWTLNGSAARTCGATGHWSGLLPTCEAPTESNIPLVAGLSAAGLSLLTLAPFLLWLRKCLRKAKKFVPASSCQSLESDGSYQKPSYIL

CCCN(CC)CC1COC2(CCC(C(C)(C)C)CC2)O1 (centres undefined)
active: [1] 6.62 µM | [3] 0.739 µM | CD38, CD38 (gene 952) 14.7 µM
not listed: [18]
inactive: all other assays above

COCC(C)N(C(=O)CCl)c1c(C)csc1C (centres undefined)
inactive: [1] | [2] | [3] | [4] | [5] | CD40, CD40 (gene 958) [6] | [8] | [9] | [10] | [11] | [12] | [13] | [14] | [15] | CD38, CD38 (gene 952) | CD40, CD40 (gene 958) [16] | CD69, CD69 (gene 969) | [17]
active: [15] 3.97 µM

CC1(C)C(C=C(Cl)Cl)C1C(=O)OC(C#N)c1cccc(Oc2ccccc2)c1 (centres undefined)
active: [8] 3.97 µM | [11] 4.89 µM | [14] 0.838 µM
not listed: [4]
inactive: all other assays above

CC(C)(C)C(=O)C(Oc1ccc(Cl)cc1)n1cncn1 (centres undefined)
not listed: [7]
inactive: all other assays above

CCC(C)n1c(=O)[nH]c(C)c(Br)c1=O (centres undefined)
active: [14] 10.5 µM
not listed: [7] | [18]
inactive: all other assays above

Nc1c(Cl)c(F)nc(OCC(=O)O)c1Cl
active: [13] 5.36 µM
not listed: [18]
inactive: all other assays above

COCC(=O)N(c1c(C)cccc1C)C(C)C(=O)OC (centres undefined)
not listed: [4]
inactive: all other assays above

C=CCOC(=O)C(C)(C)OC(=O)c1cc(-n2c(=O)cc(C(F)(F)F)n(C)c2=O)ccc1Cl
active: [1] 27.9 µM | [3] 1.89 µM | CD40, CD40 (gene 958) [6] 6.73 µM | [12] 13.9 µM | CD38, CD38 (gene 952) 10.8 µM | CD69, CD69 (gene 969) 6.29 µM
not listed: CD40, CD40 (gene 958) [16] | [18]
inactive: all other assays above

Cc1c(COC(=O)[C@@H]2[C@H](/C=C(\Cl)C(F)(F)F)C2(C)C)cccc1-c1ccccc1
active: [11] 4.57 µM | [12] 3.53 µM | CD40, CD40 (gene 958) [16] 16.5 µM | CD69, CD69 (gene 969) 5.92 µM
not listed: [7] | [18]
inactive: all other assays above

CCCCOCN(C(=O)CCl)c1c(CC)cccc1CC
active: [1] 31.6 µM | [2] 32.7 µM | [3] 39.1 µM | [4] 25.7 µM | [5] 31.3 µM | CD40, CD40 (gene 958) [6] 22.5 µM | [18] 28 µM | [8] 29.2 µM | [9] 30.7 µM | [10] 31.8 µM | [12] 27 µM | [13] 30.2 µM | [14] 35.1 µM | [15] 28.2 µM | CD38, CD38 (gene 952) 29.4 µM | CD40, CD40 (gene 958) [16] 30.8 µM | CD69, CD69 (gene 969) 18.3 µM | [17] 28.5 µM
inactive: [11]

CC(C)N1C(=O)N(c2ccccc2)CSC1=NC(C)(C)C
active: [4] 31.6 µM | CD40, CD40 (gene 958) [6] 28.2 µM | [7] 30.6 µM | [8] 34 µM | [9] 30.6 µM | [10] 30.5 µM | [11] 33.2 µM | [12] 18.9 µM | [13] 32.6 µM | [14] 32.1 µM | [15] 31.6 µM | CD38, CD38 (gene 952) 30.7 µM | CD40, CD40 (gene 958) [16] 33.4 µM | CD69, CD69 (gene 969) 30.3 µM | [17] 34.5 µM
inactive: [1] | [2] | [3] | [5]

COP(=S)(OC)SCn1nnc2ccccc2c1=O
active: [10] 20 µM | [11] 13.8 µM | [13] 16.9 µM | [14] 5.58 µM | [15] 20 µM | CD40, CD40 (gene 958) [16] 20 µM | CD69, CD69 (gene 969) 20 µM
not listed: [7]
inactive: all other assays above

CN/C(=N\[N+](=O)[O-])NCc1cnc(Cl)s1
not listed: [7]
inactive: all other assays above
